Reference: ChEMBL document CHEMBL3988442, “University of Dundee, Small-Polar-MMV Screening Library” (2021)

What follows are molecules tested against T1, Aspartate--tRNA(Asp/Asn) ligase (Mycobacterium tuberculosis (strain ATCC 25618 / H37Rv)) (UniProt P9WFW3) (assay: Assay for Asp RNA synthetase-1 from Mycobacterium tuberculosis). Details: 30 µM.
T1 sequence (whole entry): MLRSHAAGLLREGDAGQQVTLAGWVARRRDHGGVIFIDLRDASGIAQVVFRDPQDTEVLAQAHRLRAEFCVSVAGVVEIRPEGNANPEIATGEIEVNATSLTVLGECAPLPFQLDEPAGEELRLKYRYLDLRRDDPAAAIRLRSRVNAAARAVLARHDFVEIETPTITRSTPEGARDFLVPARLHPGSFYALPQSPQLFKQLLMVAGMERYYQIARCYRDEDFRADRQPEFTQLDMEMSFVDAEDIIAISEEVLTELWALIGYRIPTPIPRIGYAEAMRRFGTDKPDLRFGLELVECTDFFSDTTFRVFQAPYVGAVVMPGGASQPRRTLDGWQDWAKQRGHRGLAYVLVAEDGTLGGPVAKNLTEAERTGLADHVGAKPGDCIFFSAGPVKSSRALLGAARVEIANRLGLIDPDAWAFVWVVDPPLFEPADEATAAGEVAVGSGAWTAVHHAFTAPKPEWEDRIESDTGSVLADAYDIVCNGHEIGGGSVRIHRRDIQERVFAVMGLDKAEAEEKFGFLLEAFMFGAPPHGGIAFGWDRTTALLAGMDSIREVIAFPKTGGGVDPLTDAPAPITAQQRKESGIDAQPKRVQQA
Assay type: functional
Design: scale not given: in the data most compounds retested in dose-response had high values

Row | Structure (SMILES) | Percent Effect [%]
1 | Cc1nn(C)c(N2CCOCC2)c1CNC1CCc2cc(F)ccc21 (stereo not given) | -1.16
2 | COC(=O)[C@H](C)NC(=O)c1cc(-c2cccc(Cl)c2)no1 | 0.419
3 | Cc1cnc(C(=O)N(CCN(C)C)Cc2ccc(Cl)cc2)cn1 | -1.59
4 | CC(C)OCCN(Cc1cccc(O)c1)C1CCC(O)CC1 (stereo not given) | 3.29
5 | COc1cn(-c2ccccc2)nc1C(=O)NCCCN1CCCC(C)C1 (stereo not given) | -1.18
6 | CC(=O)N(C)c1nc(CN2CCCCC2Cn2cncn2)cs1 (stereo not given) | -3.1
7 | CCc1nnc2n1CCN(C(=O)c1cnc3ccccc3n1)C2 | -4.57
8 | COc1ccc(CNC(=O)NCC2CCOC2)c(C(F)(F)F)c1 (stereo not given) | -4.04
9 | COc1ccnc(N2CCN(C(=O)c3cnn(C)c3C3CC3)CC2)n1 | -3.2
10 | Cc1cc(CN2CCN(c3ccc4nncn4n3)C(C)C2)no1 (stereo not given) | -3.98
11 | O=C(CN1CC(n2cccn2)C1)NCCCc1ccccc1 | 0
12 | CCN1CCN(c2ccc(CNC(=O)c3ccc(Cl)o3)cn2)CC1 | -3.07
13 | CC(=O)NC1CCCN(C(=O)NCc2ccc(-c3ccn[nH]3)cc2)C1 (stereo not given) | -1.85
14 | CN1C(=O)C[C@@H]2[C@@H]1CCN2S(=O)(=O)Cc1ccccc1 | -2.58
15 | O=C(c1cnco1)N1CCCC(Cc2nccs2)C1 (stereo not given) | 1.57
16 | CCCNC(=O)C1CCN(Cc2csc(C(C)(C)C)n2)CC1 | -0.628
17 | CNC(=O)c1ccc(C(=O)N2CCCC(n3cc(C)cn3)C2)cn1 (stereo not given) | -5.95
18 | CC(=O)NCCc1ccc(C(=O)N2CCCC2c2cnn(C)c2)cc1 (stereo not given) | 3.04
19 | O=C(C1=CCCCC1)N1CCC2(CC1)COC(COc1ccccn1)C2 (stereo not given) | 0.351
20 | Cc1cc(C)n(Cc2cccc(C(=O)NCCN3CCOCC3)c2)n1 | 5.71
